High-throughput results as filed in PubChem.
Shown are actives, neighbours in structure and some others; about 1.2% of the full set was active somewhere.
RGS16-Gao – modulators of RGS16 binding to Galphao, primary screen, biochemical, human proteins, multiplexed bead flow cytometry; Regulator of G-protein signaling 16 (Homo sapiens) + Guanine nucleotide-binding protein …; bead-based flow cytometry RGS16-Galphao binding, fluorescence; actives lie on both sides; binding response (% of control), % at 10 µM; actives 0.38% (n = 220,000); AID 1441, 2008; call rule not given here;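 also: Galphao activated by GDP with aluminum fluoride before binding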
Target sequence (O15492 whole entry, looked up): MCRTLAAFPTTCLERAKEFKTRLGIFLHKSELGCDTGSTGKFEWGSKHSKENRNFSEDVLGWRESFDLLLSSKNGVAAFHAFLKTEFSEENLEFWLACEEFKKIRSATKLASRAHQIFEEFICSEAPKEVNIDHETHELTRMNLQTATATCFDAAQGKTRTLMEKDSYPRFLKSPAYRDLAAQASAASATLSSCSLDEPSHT
Target sequence (P09471 whole entry, looked up): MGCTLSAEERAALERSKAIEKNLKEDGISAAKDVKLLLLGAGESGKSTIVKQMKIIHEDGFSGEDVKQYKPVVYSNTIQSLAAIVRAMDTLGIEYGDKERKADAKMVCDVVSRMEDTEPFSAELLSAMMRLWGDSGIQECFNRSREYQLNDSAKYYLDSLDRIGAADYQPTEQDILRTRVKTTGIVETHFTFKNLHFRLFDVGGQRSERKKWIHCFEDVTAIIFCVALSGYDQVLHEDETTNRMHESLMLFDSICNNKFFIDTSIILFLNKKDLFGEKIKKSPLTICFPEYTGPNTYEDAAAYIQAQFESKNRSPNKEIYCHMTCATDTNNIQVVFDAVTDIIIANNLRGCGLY
GSH fluor – compound fluorescence on glutathione beads, profiling panel, artefact control, biophysical, 488/530 nm, flow cytometry. AID 1776, 2009. actives 0.25% (n = 190,000). GSH beads flow cytometry, compound fluorescence 488/530 nm; hits give high values. fluorescence (KMESF) at 10 µM; in the data active = fluorescence above about 89;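 also: glutathione beads carrying GST-tagged Bcl family fusion proteins plus one bare bead set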
Avidin fluor – green autofluorescence of compounds with avidin beads – biophysical, 488/530 nm, flow cytometry, artefact control, profiling panel | actives 0.38% (n = 220,000) | fluorescence (KMESF) at 10 µM | compound fluorescence 488/530 nm; hits give high values; in the data active = fluorescence above about 47
RGS4-Gao reg – modulators of RGS4 binding to Galphao, primary screen, biochemical, multiplexed bead flow cytometry | binding response (% of control), % at 10 µM | actives 0.33% (n = 220,000) | actives lie on both sides | Guanine nucleotide-binding protein G(o) subunit alpha (Homo sapiens), P09471; in the data active = binding response below about 49% or above about 150%; inactive = in between;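 also: fluorescent Galphao activated with aluminum fluoride binding bead-coupled RGS4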
Target sequence (P09471 whole entry, looked up): as above
RGS8-Gao reg – RGS8-Galphao binding modulators, primary screen, biochemical, multiplexed bead flow cytometry | actives lie on both sides | actives 0.34% (n = 220,000) | response (percent of control binding), % at 10 µM | AID 1423, 2008; in the data active = response below about 60% or above about 140%; inactive = in between;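 also: Galphao activated as the GDP aluminium fluoride complex binding bead-coupled RGS8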
RGS7-Gao – RGS7-Galphao binding modulators, primary screen, biochemical, multiplexed bead flow cytometry; actives 0.35% (n = 220,000); binding response (% of control), % at 10 µM; AID 1439, 2008; Guanine nucleotide-binding protein G(o) subunit alpha (Homo sapiens), P09471; actives lie on both sides; in the data active = binding response below about 49% or above about 150%; inconclusive = no clear call, values can overlap the other calls; inactive = in between;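 also: fluorescent Galphao held in activated GDP-AlF4 state binding bead-coupled RGS7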
Hits are given with their value; – = inactive; ? = inconclusive; · = no result given; [ ] = another dose, or the depositor's remark.

SMILES	RGS16-Gao	GSH fluor	Avidin fluor	RGS4-Gao reg	RGS8-Gao reg	RGS7-Gao
CC1CCCN(C(=O)C2CCN(CCCc3ccccc3)CC2)C1 (stereo unspecified)	–	–	–	–	–	–
CCc1ccc(-c2nc(NC(=S)NC(=O)c3cccs3)sc2C)cc1	–	–	57	–	–	–
C=CCn1c(SCC(=O)NCc2ccco2)nc2ccccc2c1=O	–	–	–	–	–	–
N#Cc1cccc(C(c2nnnn2Cc2ccccc2)N2CCCC2)c1 (stereo unspecified)	–	–	–	–	–	–
CN(C)S(=O)(=O)c1cccc(NC(=S)N2CCc3ccccc32)c1	–	–	154	–	–	?
COc1ccc(CNC(=O)C(CCSC)NS(=O)(=O)c2ccccc2F)cc1 (stereo unspecified)	–	–	–	–	–	?
Cc1csc(=Nc2ccccc2)n1Cc1ccco1	–	–	–	–	–	?
Cc1ccc(-c2cc(C(=O)N3CCCc4ccccc43)c3ccccc3n2)cc1	–	–	–	–	–	–
NC(=O)c1nnsc1Sc1c(C(N)=O)nnn1-c1cccc(N)c1	–	–	–	–	–	?
Cc1c(/C=N\NC(=O)c2csc3ccccc23)cnn1C	–	–	54	–	–	–
Cc1cccc(C(=O)NCC(c2ccc(F)cc2)N2CCOCC2)c1 (stereo unspecified)	–	–	–	–	–	?
O=C(CCn1c(=O)sc2ccccc21)NCc1ccco1	–	120	–	–	–	–
Nc1nc(Nc2cccc(F)c2)nc(NCc2ccco2)c1[N+](=O)[O-]	–	·	–	–	–	?
COCCOc1ccc(C(F)(F)F)cc1NC(=O)c1ccc(C)cc1	–	–	59	–	–	–
CCN(CC)C(=O)C(=O)Nc1ccc(F)c(Cl)c1	–	–	–	–	–	?
C=CCSc1nc(C)c(CC(=O)OCC(C)C)c(=O)[nH]1	–	–	48	–	–	–
COCCCNCCCOc1ccc(C)cc1Br	–	–	–	–	–	–
O=S(=O)(N1CCCCC1)n1nnc2ccccc21	–	–	49	–	–	–
CC(C)c1ccc(N(CC(=O)NN=C2CCN(C)CC2)S(=O)(=O)c2ccccc2)cc1	–	–	–	–	–	–
Cc1ccc(NC(=O)Nc2ccc3c(c2)C(=O)OC3)cc1Cl	–	·	–	–	–	?
Cc1ccc(-c2nn3c(C)nnc3c3ccccc23)cc1S(=O)(=O)NC(C)(C)CO	–	–	–	–	–	–
N#Cc1cccc(NC(=O)CC2CCCCC2)c1	–	260	–	–	–	–
COC1=C/C(=C/c2c(N)n3cc(C)sc3nc2=O)C=CC1=O	–	–	–	–	–	–
O=C(NC1CCN(Cc2ccccc2)CC1)c1ccc2c(c1)[nH]c(=O)n2Cc1ccc(F)cc1	–	–	–	–	–	–
CN(C(=O)Nc1ccc(C(C)(C)C)cc1)C1CCCCC1	–	·	70	–	–	?
SMILES	RGS16-Gao	GSH fluor	Avidin fluor	RGS4-Gao reg	RGS8-Gao reg	RGS7-Gao
CCOC(=O)c1c(-c2cccc([N+](=O)[O-])c2)csc1NC(=O)C1CCCCC1	–	166	–	–	–	–
CC(=O)NNc1cc(C)nc(N)n1	–	·	–	–	–	?
NC(=O)NC(Cc1ccccc1)C(=O)Nc1ccc(S(N)(=O)=O)cc1 (stereo unspecified)	–	253	–	–	–	–
CCOC(=O)C1=C(c2ccccc2)N(C)C(=O)NC1c1ccc(OC(F)F)c(OC)c1 (stereo unspecified)	–	–	56	–	–	–
Cc1ccc(S(=O)(=O)NC(=O)NCc2ccccn2)cc1	–	256	–	–	–	–
COc1cccc(-n2c(SCC#N)nnc2-c2cnccn2)c1	–	247	–	–	–	–
CC1CN(c2nnc(NC(=O)c3ccccc3)s2)CC(C)O1 (stereo unspecified)	–	–	–	–	–	–
COc1ccc(C2/C(=C(\O)c3ccc4c(c3)OCCO4)C(=O)C(=O)N2Cc2ccco2)c(OC)c1 (stereo unspecified)	–	122	–	–	–	–
C=CCn1c(SCC(=O)NC(=O)NCc2ccco2)nc2sc(CC)cc2c1=O	–	267	–	–	–	–
O=[N+]([O-])c1ccc(/C=C/C2=NN(c3ccccc3)C(c3ccco3)C2)cc1 (stereo unspecified)	223[activator]	–	186	285[activator]	–	246[activator]
N/C(=N\OC(=O)c1ccc(Cl)cc1)c1ccc(Cl)cc1	–	–	–	–	–	–
COc1ccc(/C=C/C(=O)c2ccccc2)cc1COc1ccccc1F	–	–	90	–	–	–
CC1(C)Cc2c(sc3c2c(=N)n(Cc2ccco2)c(=O)n3Cc2ccc(F)cc2)CO1	–	–	–	–	–	–
FC(F)(F)c1ccc(-n2ccnc2)nc1	–	265	–	–	–	–
CN(CC(=O)N1CCN(c2ccccn2)CC1)S(=O)(=O)c1ccccc1	–	–	49	–	–	–
CC(C)[C@H](NC(=O)c1ccccc1)C(=O)OCC(=O)NCCC1=CCCCC1	–	–	54	–	–	–
Cc1ccc(-c2nc3sc4c(c3c(=O)n2N)CC(C)(C)OC4)cc1	–	–	55	–	–	–
CC1=CC=CN2CC(O)CN=C12 (stereo unspecified)	–	–	–	–	–	–
O=C1CCC2(CC1)NC(=O)N(c1ccccc1)N2	–	–	–	–	–	–
CCOc1ccccc1C(=O)Nc1ccc(-n2nncc2C(C)(C)C)cc1	–	–	–	–	–	–
COc1cc(N2CN=c3s/c(=C\c4ccccn4)c(=O)n3C2)cc(OC)c1OC	–	265	–	–	–	–
Cc1cccc(C)c1NC(=O)CSc1nc(-c2ccco2)cc(C(F)(F)F)n1	–	–	67	–	–	–
Cc1ccsc1C(=O)OC1CCOC1=O (stereo unspecified)	–	271	–	–	–	–
N#Cc1c(-c2ccc(Cl)cc2)ccn2nc(C3CCCCC3)nc12	–	262	–	–	–	–
Cn1cccc1/C=C1\SC(=S)N(NC(=O)c2ccccc2O)C1=O	–	·	–	–	–	?
O=C1Nc2ncccc2OC1CCCl (stereo unspecified)	–	258	–	–	–	–
Cc1cc(C)cc(OCC(=O)Nc2ccccc2N2CCCCC2)c1	–	–	69	–	–	–
Cc1cc(C)n(-c2nc3ccccc3c(=O)n2OCC(=O)N(C)C)n1	–	–	–	–	–	–
O=C(c1ccc(F)cc1)C(CCCCCC(CN1CCOCC1)C(=O)c1ccc(F)cc1)CN1CCOCC1 (stereo unspecified)	–	–	185	–	–	–
Cn1nc(C(F)(F)F)c(-c2ccc(Br)cc2)c1NC(=O)Nc1ccc(F)cc1F	–	·	–	–	–	?
